The source made the active and inactive calls. The rule behind the calls is not given here.
System: HIV-1 nucleocapsid protein NCp7 (binding to TG oligonucleotide)
Experiment: HIV Nucleocapsid (AID 346);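 note: potency is for inhibitors that block NC binding and lower polarization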
Conditions: HIV-1 NC / fluorescein-TGTGTGTG probe, fluorescence polarization
Outline: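 Fluorescence polarization binding of 100 nM HIV-1 NC to 10 nM fluorescein-labelled TG4xF oligonucleotide. Buffer was Hepes pH 7.5 with 250mM NaCl, 1uM ZnCl2, TCEP and 2-mercaptoethanol. Compounds were incubated 1 hr at room temperature before the read.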
Potency is the fitted concentration of half-maximal effect.

SMILES | Potency
COc1ccc(C(=O)N2CCC[C@@]3(CCN(C)C3)C2)cc1 | > 20 µM (inactive)
CN(C)c1ncc2nc(CCc3ccccc3)c(=O)n(C3CC3)c2n1 | > 20 µM (inactive)
COc1ccc(C(=O)N2CCC3(CC2)CCN(c2cccc(-c4ccccc4)c2)CC3)cc1 | > 20 µM (inactive)
CN1CCN(c2ncc3nc(-c4cccc(C#N)c4)c(=O)n(C[C@H]4CCCO4)c3n2)CC1 | > 20 µM (inactive)
CC(C)CN1CCC2(CC1)CCN(C(=O)c1ccco1)CC2 | > 20 µM (inactive)
COCCNc1nc(-c2ccoc2)nc2ccccc12 | > 20 µM (inactive)
CCNc1ncc2ncc(=O)n(C3CC3)c2n1 | > 20 µM (inactive)
COc1ccccc1CNc1cc(-c2cccnc2)ncn1 | > 20 µM (inactive)
c1ccc(Nc2ncnc3ccc(-c4ccc5c(c4)OCO5)cc23)cc1 | > 20 µM (inactive)
Cc1noc(C)c1-c1cc(Nc2ccccc2)ncn1 | > 20 µM (inactive)
CN1CCN(c2cc(-c3ccoc3)ncn2)CC1 | > 20 µM (inactive)
CN(C)c1ncc2nc(-c3cccs3)c(=O)n(C[C@H]3CCCO3)c2n1 | > 20 µM (inactive)
CN1CCN(c2ncncc2-c2ccc(N(C)C)cc2)CC1 | > 20 µM (inactive)
COc1ccc(-c2nc3cnc(N4CCOCC4)nc3n(Cc3cccc(OC)c3)c2=O)cc1 | > 20 µM (inactive)
Cc1noc(C)c1C(=O)N1CCC2(CC1)CN(c1ccccc1)C2 | > 20 µM (inactive)
COc1ccccc1CN1CC2(CCN(S(C)(=O)=O)CC2)C1 | > 20 µM (inactive)
O=C(c1cnccn1)N1CCC2(CC1)CCN(c1cccc(-c3ccccc3)c1)CC2 | > 20 µM (inactive)
CN1CCN(c2ncnc3ccc(-c4cccc(NS(C)(=O)=O)c4)cc23)CC1 | > 20 µM (inactive)
O=C(c1ccco1)N1CCC[C@@]2(CCN(c3ccccn3)C2)C1 | > 20 µM (inactive)
Cc1nc2cnc(N3CCN(C)CC3)nc2n(Cc2ccc(F)cc2)c1=O | > 20 µM (inactive)

SMILES | Potency
CS(=O)(=O)N1CCC2(CCN(Cc3ccc(C#N)cc3)CC2)CC1 | > 20 µM (inactive)
Cc1noc(C)c1C(=O)N1CCC2(CCCN(C(=O)NC(C)C)C2)CC1 | > 20 µM (inactive)
Cc1cnc(CNc2nc(-c3ccc4c(c3)OCO4)nc3ccccc23)cn1 | > 20 µM (inactive)
O=C(Nc1cccc(F)c1)N1CC2(CCN(C(=O)c3csnn3)CC2)C1 | > 20 µM (inactive)
CCNc1ncc2nc(-c3cc(F)cc(F)c3)c(=O)n(C)c2n1 | > 20 µM (inactive)
Cc1noc(C)c1-c1cc(Nc2ccc(F)cc2)ncn1 | > 20 µM (inactive)
COc1ncc2nc(-c3ccc(F)cc3)c(=O)n(C[C@H]3CCCO3)c2n1 | > 20 µM (inactive)
O=c1c(-c2cccs2)nc2cnc(Nc3ccccc3)nc2n1C[C@H]1CCCO1 | 4.11 µM (active)
COc1cccc(Nc2ncc3nc(-c4ccccc4)c(=O)n(Cc4cccs4)c3n2)c1 | > 20 µM (inactive)
Cc1cccc(CNc2cc(-c3c(C)noc3C)ncn2)c1 | > 20 µM (inactive)
FC(F)(F)c1cc(CN2CCC3(CCNCC3)CC2)cc(C(F)(F)F)c1 | > 20 µM (inactive)
CS(=O)(=O)N1CCC2(CC1)CN(Cc1ccc(C#N)cc1)C2 | > 20 µM (inactive)
O=C(c1csnn1)N1CCC2(CC1)CN(c1ccncc1)C2 | > 20 µM (inactive)
c1ccc(C(c2ccccc2)N2CC3(CCNCC3)C2)cc1 | > 20 µM (inactive)
CNc1ccnc(-c2ccccc2OC)n1 | > 20 µM (inactive)
O=c1c(-c2ccc(F)cc2)nc2cncnc2n1Cc1ccc(F)cc1 | > 20 µM (inactive)
N#CCCn1c(=O)c(-c2cccs2)nc2cnc(Oc3cccc(Cl)c3)nc21 | > 4 µM (inactive)
COc1cccc(Cn2c(=O)c(C)nc3cnc(Nc4ccccc4)nc32)c1 | > 4 µM (inactive)
COCCNc1nc(-c2ccccc2C(F)(F)F)nc2ccccc12 | > 20 µM (inactive)

Source: PubChem BioAssay (NCATS)
